The AC50 is the concentration giving half of the maximal activity seen.

Active and inactive are the calls of the source. How the source made its calls: active means hit-call score of the fitted dose curve at least 0.9, where 1 is the maximum; inactive means score below 0.9.

The nature of this assay: ATG_AP_2_CIS: Attagene CIS-FACTORIAL HepG2 Assay for human Activator Protein 2 (AP-2) (AID 2282932). The following applies: HepG2 AP-2 cis-reporter, Attagene transcription factor profiling; actives raise or lower the signal. Put shortly:
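Cells (HepG2) transfected with promoter-driven reporter constructs, treated 24 h. Total RNA reverse-transcribed, reporter cDNA PCR-amplified, FAM-labelled by primer extension, digested, resolved by capillary electrophoresis. Activity fitted both directions versus DMSO.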
For `CCCCOCCOCCOC(C)=O`, the call was inactive. The same measure, in the same setting: to `c1ccc2cnccc2c1` belongs “inactive”; to `CCCCCCCCCCCCc1ccc(O)cc1`, “inactive”. Same read-out and setting: to `O=C(C=Cc1ccccc1)OCCc1ccccc1` belongs “inactive”; to `CCC(C)N` (centres undefined), “inactive”; to `CCCCCCOC(=O)CCCCC(=O)OCCCCCC`, “inactive”.

Turning to `CCCC/C=C/C=C\C=O`, the molecule was classed as inactive. On the same count and under the same terms, to `Oc1c(Cl)cc(Cl)c(Cl)c1Cl` belongs “inactive”; to `CN(C)c1ccc2nc3ccc(=[N+](C)C)cc-3sc2c1`, “inactive”; to `CC(=O)OCC=C(C)C`, “inactive”. The same measure, in the same setting: the same measure for `CC(C=O)c1ccccc1` (centres undefined): “inactive”.

With `N=C1C=CC(=C(c2ccc(N)cc2)c2ccc(N)cc2)C=C1`, the AC50 was 24.7 µM (active). For the molecule `CO[Si](CCCS)(OC)OC`, the outcome was inactive. Same read-out and setting: to `CCCCCCCO` belongs “inactive”; to `CC1CCC(=O)C1=O` (centres undefined), “inactive”. Take `CCOC(=O)c1ccc(C)cc1`: the molecule was classed as inactive. The same measure, in the same setting: to `CC(C)(C)N` belongs “inactive”; to `COC(Cc1ccccc1)OC`, “inactive”; to `CC1(C)CCC[C@]2(C)[C@H]3CC(=O)O[C@]3(C)CC[C@@H]12`, “inactive”. Still for that read-out and setting: the same measure for `CCOC(=O)[C@H](O)[C@@H](O)C(=O)OCC`: “inactive”; for `CCCC=C(C=O)CC`: “inactive”. Regarding `CC(C)c1cc(C(C)C)cc(C(C)C)c1`, the AC50 is 180 µM (active). In the case of `CC1=NN(c2ccc(S(=O)(=O)O)cc2)C(=O)C1N=Nc1ccccc1` (centres undefined), the molecule was called inactive. The same measure, in the same setting: the same measure for `CC(=O)CCC=C(C)C`: “inactive”. Still for that read-out and setting: to `CCOC(=O)CC(=O)c1ccccc1` belongs “inactive”; to `CC(c1cc(C(C)(C)C)cc(C(C)(C)C)c1O)c1cc(C(C)(C)C)cc(C(C)(C)C)c1O`, “inactive”. As to `Cc1ccc(C)c(OCCCC(C)(C)C(=O)O)c1`, the molecule was called inactive.

For `Nc1cccc(N)n1`, the call was inactive. On the same count and under the same terms, the same measure for `Cc1cc(C)c(C=O)c(C)c1`: “inactive”.

The values are drawn from PubChem BioAssay (EPA / NIEHS).
